In general, AC50 refers to the concentration at which the activity in the assay is half-maximal.

The record followed here is PubChem BioAssay AID1851 (National Center for Advancing Translational Sciences (NCATS), 2009).

Each structure is given as a SMILES string. Hit rate of the full screen: of about 16,000 compounds, about 5,100 (32%) were called active. About 25% were inconclusive and are not listed. This is one part of the list. A number with no mark means an inactive call. Calls come from the whole dose curve; as a rule, active = well fitted curve in the direction sought with a large enough effect; inconclusive = small, poorly fitted or top-dose-only effect, or effect the other way; inactive = no such curve, though single readings can be large or run the other way.
% is set by controls: 0 for no effect and ±100 for the full control effect.

The target in this experiment is Cytochrome P450 3A4 (Homo sapiens) (UniProt P08684). The experiment is described as follows: Cytochrome panel assay with activity outcomes. Particulars: recombinant CYP, pro-luciferin dealkylation, luminescence, p450-cyp3a4; series mostly up to 57.1 µM; activity, negative = inhibition: at the top concentration.
Chain of Cytochrome P450 3A4 (Homo sapiens) (P08684 whole entry, looked up): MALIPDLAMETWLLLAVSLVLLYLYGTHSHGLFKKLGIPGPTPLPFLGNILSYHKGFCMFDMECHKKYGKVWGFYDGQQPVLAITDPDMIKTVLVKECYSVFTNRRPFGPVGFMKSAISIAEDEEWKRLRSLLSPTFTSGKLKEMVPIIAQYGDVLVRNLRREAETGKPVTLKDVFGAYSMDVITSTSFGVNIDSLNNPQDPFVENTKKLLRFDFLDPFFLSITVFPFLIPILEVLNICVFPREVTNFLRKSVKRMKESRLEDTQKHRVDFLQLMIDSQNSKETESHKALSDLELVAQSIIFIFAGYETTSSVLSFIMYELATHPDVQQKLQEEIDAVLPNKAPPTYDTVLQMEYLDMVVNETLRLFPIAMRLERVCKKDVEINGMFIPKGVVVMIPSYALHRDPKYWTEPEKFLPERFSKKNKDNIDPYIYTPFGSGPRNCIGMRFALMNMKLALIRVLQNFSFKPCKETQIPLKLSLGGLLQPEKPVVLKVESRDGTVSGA
Regarding `COc1cccc(-c2cncnc2NCc2cccnc2)c1`, the AC50 was 1.26 µM (active).

For `O=S(=O)(NC1CCN(Cc2ccccc2)CC1)c1cccc2cccnc12`, the AC50 was 15.8 µM (active).

As to `COc1ccc(C2C(C(=O)c3ccco3)=C(O)C(=O)N2Cc2cccnc2)cc1OC` (configuration not stated), the “activity, negative = inhibition” value is -18.7%.

In the case of `CCCn1cnc2c(SCC(=O)O)nc(N)nc21`, the “activity, negative = inhibition” value is -4.33% [at 11.4 µM].

In the case of `CCCCCC/C(C)=C1/SC(=S)NC1=O`, the activity, negative = inhibition was -11.2% [at 2.29 µM].

Regarding `Oc1c(C(O)(c2ccccc2)c2ccc3ccccc3c2O)ccc2ccccc12`, the activity, negative = inhibition is -13.3% [at 11.4 µM].

As for `Cc1cc(Oc2ccc(-c3ccccc3)cc2)nc(N2CCOCC2)n1`, the “activity, negative = inhibition” value was -13.8%.

Regarding `Cc1cnc(CNc2ccnc(-c3cccc(C#N)c3)n2)cn1`, the AC50 was 12.6 µM (active).

As to `Cc1sc2ccccc2[n+]1CCC(C)S(=O)(=O)[O-]` (configuration not stated), the “activity, negative = inhibition” value was 7.81%.

Turning to `C=CCn1c(SC(C)C(=O)NCc2ccc3c(c2)OCO3)nc2scc(-c3ccccc3)c2c1=O` (configuration not stated), the AC50 is 0.562 µM (active).

For the molecule `O=C(Cc1ccccc1[N+](=O)[O-])NCCSCc1c(F)cccc1Cl`, the AC50 was 14.1 µM (active).

In the case of `O=C(O)[C@@H]1CCCN1`, the activity, negative = inhibition was -4.77% [at 11.4 µM].

With `CC(C)C[C@H](NC(=O)[C@@H](O)[C@H](N)Cc1ccccc1)C(=O)O`, the “activity, negative = inhibition” value is -14.6%.

In the case of `COc1cccc(Nc2ncc3ncc(=O)n(CCC#N)c3n2)c1`, the concentration at half-maximal activity (AC50) is 15.8 µM (active).

With `NCC(=O)Nc1ccc(Cl)cc1C(=O)c1ccc[nH]1`, the activity, negative = inhibition is -21.6% [at 11.4 µM].

As to `C[C@@H](C(=O)NCCF)[C@H]1C[C@]1(C)[C@H](NC(=O)OCc1ccccc1)c1ccccc1`, the AC50 was 3.98 µM (active).

As for `CCOC(=O)N1CCN(S(=O)(=O)Cc2ccccc2)CC1`, the “activity, negative = inhibition” value is -5.12%.

Take `O=C(COc1ccc2ccccc2c1Br)NNC(=O)Nc1ccccc1`: the AC50 was 14.1 µM (active).

In the case of `Nc1nc(-c2ccccc2)c(-c2ccccc2)s1`, the activity, negative = inhibition was -8.94% [at 2.29 µM].

On to `CC1=NCC[N@@+]1(CCc1ccccc1)Cc1ccccc1`, for which the activity, negative = inhibition is -18.6% [at 11.4 µM].

Turning to `NC(=O)OC[C@H](O)COc1ccc(Cl)cc1`, the activity, negative = inhibition was -3.48% [at 25.6 µM].

For `CCCc1cc(C(=O)Cc2nc3ccccc3s2)c(O)cc1O`, the AC50 was 12.6 µM (active).

`CN1C[C@H](c2ccccc2)C(O)([C@]2(c3ccccc3)CN(C)C[C@@H](c3ccccc3)C2=O)[C@H](c2ccccc2)C1` (some centres not stated): the activity, negative = inhibition was -0.704% [at 11.4 µM].

Consider `COC(=O)CN(c1ccccn1)S(=O)(=O)c1ccccc1`, for which the “activity, negative = inhibition” value is -3.69%.

As for `O=C(c1ccccc1)N1CCSC1=S`, the “activity, negative = inhibition” value is -18.4%.

`O=S(=O)(c1ccccc1)N1CCC2(CCCN(c3ccccc3)C2)CC1`: the AC50 is 3.98 µM (active).

In the case of `Cc1c(NC(=S)/C=C2\N(C)c3ccccc3C2(C)C)c(=O)n(-c2ccccc2)n1C`, the AC50 was 5.62 µM (active).

As for `COc1ccc(CC(=O)NCCN2CCCC2)cc1`, the “activity, negative = inhibition” value is 0.907%.

Consider `Cc1ccc2cc(C)c3nnc(SCC(=O)NCc4ccco4)n3c2c1`, for which the AC50 is 22.4 µM (active).

In the case of `Cc1ccc(C(=O)C(OC(=O)COc2ccccc2C)c2ccccc2)cc1` (configuration not stated), the AC50 is 10 µM (active).

Consider `COc1ccc(C(=O)Nc2ccc(S(=O)(=O)N3CCOCC3)cc2)cc1OC`, for which the “activity, negative = inhibition” value is 3.48%.

`CCCCn1cnc2c(cnn2-c2ccc(F)cc2)c1=O`: the “activity, negative = inhibition” value is -2.78%.

Regarding `O=C(NCCCN1CCN(c2ccccc2F)CC1)C1CCC(=O)N1C1CCCCC1` (configuration not stated), the “activity, negative = inhibition” value is -23%.

On to `COc1ccc2nc(NC(=O)C3CCN(S(=O)(=O)c4cccc5nsnc45)CC3)sc2c1`, for which the AC50 is 14.1 µM (active).

Turning to `CC(C)(C)n1nnnc1C(c1cccnc1)N(Cc1ccccc1)Cc1ccco1` (configuration not stated), the AC50 was 0.794 µM (active).

Regarding `COc1ccc(-c2[nH]c(-c3ccc(C(=O)O)cc3)nc2-c2ccccc2)cc1`, the “activity, negative = inhibition” value is -20.7%.

For `COC(=O)c1c(NC(C)=O)sc(Cc2ccccc2)c1C`, the concentration at half-maximal activity (AC50) is 14.1 µM (active).

As to `COc1ccc(S(=O)(=O)NNC(=O)C2Cc3c(ccc4ccccc34)O2)cc1` (configuration not stated), the AC50 was 10 µM (active).

Turning to `O=C(COc1ccccc1)Nc1ccc(-c2nnc(-c3ccco3)o2)cc1`, the “activity, negative = inhibition” value is 18.1%.

For `OCCSCc1cc(Cl)cc(Cl)c1O`, the activity, negative = inhibition was -27.9% [at 11.4 µM].

For the molecule `CNC(C)c1cc(OC)ccc1OC` (configuration not stated), the “activity, negative = inhibition” value is -18.8%.

Turning to `CCCCNN`, the activity, negative = inhibition was -7.03% [at 11.4 µM].

With `O=C(Cn1nc(C(F)F)cc1C(F)F)N/N=C/c1ccc2c(c1)OCO2`, the AC50 is 5.01 µM (active).

On to `Cc1ccccc1-n1cnc2cc(NCc3cccs3)ccc21`, for which the AC50 was 5.01 µM (active).

With `Cc1cccn2c(=O)c(/C=N/O)c(N3CCCC3)nc12`, the AC50 is 12.6 µM (active).

With `O=C(NC(Cc1ccccc1)C(=O)O)/C(=C\c1ccco1)NC(=O)c1ccc(Br)cc1` (configuration not stated), the “activity, negative = inhibition” value was 17%.

With `CCNC(=O)c1c(NC(C)=O)sc2c1CCCC2`, the “activity, negative = inhibition” value was -23%.

For `CSc1nnc(-c2ccc(Cl)cc2Cl)o1`, the “activity, negative = inhibition” value was 6.64%.

With `COc1cccc(-c2cc(C(F)(F)F)nc(N3CCOCC3)n2)c1`, the AC50 was 28.2 µM (active).

For the molecule `O=C(c1ccncc1)N1CCC2(CC1)CN(c1ncccn1)C2`, the “activity, negative = inhibition” value is -26.6%.

For `Cc1nn(C)c(C)c1CNC(=O)c1cnn2c1NC(c1ccccc1)CC2C(F)(F)F` (configuration not stated), the AC50 is 12.6 µM (active).

Take `CC(C)CN1CCC2(CC1)CCN(S(=O)(=O)c1ccccc1)CC2`: the “activity, negative = inhibition” value was -5.33%.

As to `O=c1ccc(-c2ccccc2)n[nH]1`, the activity, negative = inhibition was -16.6% [at 11.4 µM].

For the molecule `Cc1cc(OC(=O)c2ccccc2Cl)cc(=O)n1C`, the “activity, negative = inhibition” value was -11%.

Regarding `CCOC(=O)c1c(NC(=O)c2ccc(N3CCOCC3)c([N+](=O)[O-])c2)sc(C)c1C`, the “activity, negative = inhibition” value is -1.99%.

Consider `CS(=O)(=O)Nc1cccc(-c2cncnc2NCc2cccs2)c1`, for which the concentration at half-maximal activity (AC50) is 0.398 µM (active).

In the case of `CS(=O)(=O)N1CCC2(CCN(C(=O)Nc3cccc(F)c3)CC2)CC1`, the “activity, negative = inhibition” value is 0.77%.

Regarding `Cc1cc(Cc2c(C)c(C)c(Cc3cc(C)cc(C(C)(C)C)c3O)c(C)c2C)c(O)c(C(C)(C)C)c1`, the activity, negative = inhibition was 0.196% [at 11.4 µM].

With `CN(C)c1ccc(-c2cncnc2NCc2ccccc2)cc1`, the AC50 is 0.0316 µM (active).

Consider `C/C(CCN1CCCc2nc(C)c(C)cc21)=N\OC[C@@H](O)COCc1ccco1`, for which the AC50 is 3.98 µM (active).

In the case of `CN(C)c1ccc(-c2cncnc2NCCN2CCOCC2)cc1`, the AC50 was 3.16 µM (active).

As to `O=C(OCC1CC(c2ccccc2)=NO1)c1ccc(Cl)cc1` (configuration not stated), the “activity, negative = inhibition” value was -4.52%.

In the case of `COc1ccc(C(=O)Nc2ccc3c(c2)nc(CN2CCN(C(C)=O)CC2)n3C)cc1`, the activity, negative = inhibition is -0.562% [at 2.29 µM].

As for `CC(C)CN=C(N)N=C(N)N`, the activity, negative = inhibition is -1.21% [at 11.4 µM].

With `COC(=O)c1cc(C#N)c(Oc2ccc(OC)cc2)nc1C`, the AC50 was 14.1 µM (active).

Consider `O=c1[nH][nH]c(C(F)(F)F)c1C=Nc1cccc(Cl)c1`, for which the “activity, negative = inhibition” value was -6.64%.

In the case of `O=C1c2ccccc2C(=O)N1CCCCN(C(=O)c1cccc([N+](=O)[O-])c1)c1ccc(Cl)cc1`, the AC50 was 11.2 µM (active).

As to `COC(=O)CSc1ncc(OC)c(OC)n1`, the “activity, negative = inhibition” value is -5.02%.

Consider `COCCNc1nc(-c2cccc(NS(C)(=O)=O)c2)nc2ccccc12`, for which the AC50 is 12.6 µM (active).

Consider `CC(=O)OC[C@@H]1O[C@@H](O/N=C2/C[C@@H](O)[C@@H](O)[C@@H]3[C@H]4C(=O)N(c5ccc(F)cc5F)C(=O)[C@@H]4CC[C@@H]23)[C@H](OC(C)=O)[C@H](OC(C)=O)[C@@H]1OC(C)=O`, for which the activity, negative = inhibition was -27.1% [at 11.4 µM].

Consider `CCOC(=O)C1=C(N)n2c(s/c(=C/c3ccccc3)c2=O)=C(C(=O)OCC)C1c1ccccc1` (configuration not stated), for which the “activity, negative = inhibition” value was -8.49%.

On to `CN(Cc1ccco1)c1ccnc(-c2cccc(C#N)c2)n1`, for which the AC50 was 12.6 µM (active).

Regarding `O=C(N/N=C/C=C/c1ccc([N+](=O)[O-])cc1)c1cccs1`, the “activity, negative = inhibition” value was -1.51%.

With `COc1cccc(NC(=O)c2oc3ccccc3c2NC(C)=O)c1`, the AC50 is 11.2 µM (active).

Regarding `CCCCOc1ccc(/C=C/C(=O)NCCc2nc3ccccc3[nH]2)cc1`, the AC50 is 12.6 µM (active).

With `c1coc(CN2CCN(C(c3cccs3)c3nnnn3C3CCCC3)CC2)c1` (configuration not stated), the AC50 was 14.1 µM (active).

As to `CC1(C)CC(=O)c2cn3ncnc3nc2C1`, the “activity, negative = inhibition” value is -2.27%.

On to `C=CCN(CC=C)C(=S)NC(=O)c1ccc(OC)c(Br)c1`, for which the AC50 is 0.891 µM (active).

Turning to `COCC(=O)N1CCC2(CCCN(C(=O)Nc3ccccc3)C2)CC1`, the “activity, negative = inhibition” value is -18.9%.

Turning to `COc1ccc(C(=O)N/N=C2/C(=O)c3c(C)cc(C)cc3CC2(C)C)cc1`, the AC50 was 3.16 µM (active).

On to `CCCN(CCC)CCCNC(=O)c1ccc2c(c1)N(CC)C(=O)c1ccccc1S2=O` (configuration not stated), for which the “activity, negative = inhibition” value was -23.9%.

With `CCN1C(=O)C(CC(=O)Nc2ccc(Br)cc2)N(CCCc2ccccc2)C1=S` (configuration not stated), the AC50 is 2.51 µM (active).

Consider `O=C(NNC(=O)c1cccnc1)Nc1cccc2ccccc12`, for which the activity, negative = inhibition was 14.6% [at 0.457 µM].

Take `CC(=O)CCCCn1c(=O)c2c(ncn2C)n(C)c1=O`: the activity, negative = inhibition was -0.936% [at 25.6 µM].

As for `COc1ccc(NC(=O)N2CC[C@@]3(CCCNC3)C2)cc1`, the “activity, negative = inhibition” value is -19.2%.

Consider `CS(=O)(=O)N1CCC2(CCN(C(=O)Nc3cccc(C#N)c3)CC2)CC1`, for which the “activity, negative = inhibition” value is -0.782%.

For `CCCCCCC/C=C\CCCCCCCCC(=O)O`, the “activity, negative = inhibition” value is -7.01%.

With `CN(C)CCCNC(=O)CCc1nc2ccccc2c(=O)[nH]1`, the “activity, negative = inhibition” value was -18.4%.

Regarding `CCN1C(=O)[C@H]2[C@H]3[C@H](O)[C@H](O)C/C(=N/NC(=O)OCc4ccccc4)[C@@H]3CC[C@@H]2C1=O`, the activity, negative = inhibition was -8.99% [at 11.4 µM].

For the molecule `COC(=O)C1=C(C)OC(N)=C(C#N)C1c1cc(OC)ccc1OC` (configuration not stated), the AC50 is 8.91 µM (active).

As for `NCCC(=O)O`, the “activity, negative = inhibition” value was -12.8%.

Take `CCCn1cnc2c1c(=O)n(CCCCC(C)=O)c(=O)n2C`: the AC50 entry is “inactive”.
